Source: the supplement of paper PMC6555819

What was measured:
Assay in all cases: PBM binding z-score (relative to random genomic background probes); higher = stronger binding; sequences stand for … in GC…GCGATTGACAGCGTAGAATGAAGG
[1] = tested on: FXR:RXRa (NR concentration 270 nM, RXRa partner concentration 90 nM)
Method in brief: (§1)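 Scanned fluorescence from custom Agilent 4×180K protein-binding microarrays was regression-normalized. Binding z-scores use random background probes as reference. Ligand-free nuclear receptor dimers were incubated on the arrays for 1 h and detected with antibodies against each partner (one per run).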

[2] = tested on: LXRa:RXRa (NR concentration 270 nM, RXRa partner concentration 90 nM)
Method in brief: as §1

[3] = tested on: LXRa homodimer (NR concentration 270 nM)
Method in brief: as §1

[4] = tested on: LXRb:RXRa (NR concentration 270 nM, RXRa partner concentration 90 nM)
Method in brief: as §1

[5] = tested on: LXRb homodimer (NR concentration 270 nM)
Method in brief: as §1

[6] = tested on: PPARa:RXRa (NR concentration 270 nM, RXRa partner concentration 90 nM)
Method in brief: as §1

[7] = tested on: PPARg:RXRa (NR concentration 180 nM, RXRa partner concentration 90 nM)
Method in brief: as §1

[8] = tested on: PPARg:RXRa 270nM:90nM, anti-RXR (NR concentration 270 nM, RXRa partner concentration 90 nM)
Method in brief: as §1

[9] = tested on: PPARg:RXRa 30nM:10nM, anti-RXR (NR concentration 30 nM, RXRa partner concentration 10 nM)
Method in brief: as §1

[10] = tested on: PPARg:RXRa 90nM:30nM, anti-RXR (NR concentration 90 nM, RXRa partner concentration 30 nM)
Method in brief: as §1

Sequence | PBM binding z-score [1] | PBM binding z-score [2] | PBM binding z-score [3] | PBM binding z-score [4] | PBM binding z-score [5] | PBM binding z-score [6] | PBM binding z-score [7] | PBM binding z-score [8] | PBM binding z-score [9] | PBM binding z-score [10]
CCTGTTAGTTGACCATAAGGGCAACCGAAGCTCG | 0.874 | 0.297 | 0.378 | 0.396 | 0.499 | 0.707 | 0.162 | 0.397 | 0.0716 | 0.159
CCGACTGGGGCAGAAGGGTTACCATACCATCCGG | -0.34 | -0.358 | -0.422 | -0.143 | -0.958 | 0.847 | 1.13 | 1.14 | -0.416 | 0.389
ACTTACGGGTAAACGAGGTTATAGCACGCGTATA | 0.677 | 2.57 | 0.806 | 1.56 | 0.485 | 2.01 | 0.93 | 0.752 | 0.277 | 0.238
CGTCCAAGGTCAGAGGAGGTCAGTGAAGACAGAT | 6.02 | 5.57 | 2.4 | 4.09 | -0.0595 | 4.82 | 3.53 | 3.88 | 0.854 | 2.48
AGTAGTTGGTCAGCTGAGGTCACACACAATTCGG | 4.48 | 3.37 | 2.92 | 3.55 | 0.79 | 3.63 | 1.63 | 2.33 | 0.674 | 1.56
ACTAATAGTTGACTTAGGGCAACCGATACGACGC | 0.35 | 0.168 | 0.0838 | -0.131 | 0.352 | -0.132 | 0.962 | 0.054 | 0.137 | 0.153
AGAACGAGGGCAATGAGTTGATAGCCCGGGTGGC | 0.0897 | 0.0637 | -0.355 | -0.437 | -0.943 | 1.34 | 1.01 | 0.868 | -0.3 | 0.416
TAGCCTAGCTCATTGGGCCAGTATAGTACGCATC | -0.7 | -0.917 | -0.393 | -0.751 | -0.9 | -0.564 | 0.238 | -0.576 | -0.321 | -0.323
CCAGACAGGTGAGAAGTTAACTCAGCCTCGATTA | -0.198 | -0.285 | -0.173 | 0.0436 | -0.306 | 0.706 | 0.596 | 1.25 | -0.0978 | 0.58
CCTAGCAGGCCAGGGTCACTCATGCATTTCGCTT | 1.41 | 1.5 | -0.432 | 1.72 | -0.832 | 2.91 | 0.947 | 1.24 | -0.332 | 0.442
CGTCCAAGGTCATAGGAGGTCAGTGTAGACAGAT | 7.58 | 7.26 | 4.98 | 6.27 | 1.28 | 5.83 | 5.64 | 5.77 | 2.31 | 4.68
ATATGTAGGTTACATCCGGGTCAGTCAGGCTATG | 1.08 | 2.95 | 0.519 | 1.74 | 0.572 | 3.66 | 5.53 | 4.69 | 2.14 | 3.86
TTACCAAGGTGAAGGTCGTTGAACCCTCTGTAGA | 3.72 | 3.95 | 1.78 | 2.99 | -0.723 | 3.27 | 3.46 | 4.28 | 2.15 | 3.9
GCAGACAGGTGAAACTCAGGTAACTCAGGGTGGC | 0.432 | 0.209 | -0.137 | -0.208 | -0.746 | 1.13 | 0.585 | 0.196 | -0.602 | -0.156
ATCGAAAGGTAGACGAGGTGAGTATACACCGTTT | 0.276 | -0.145 | -0.253 | -0.306 | -0.37 | 0.231 | 0.859 | 0.249 | 0.55 | 0.0652
TCTTGTAGATCAGCCGGTTAAGAAAGCTGGCCAA | -0.161 | 0.143 | -0.223 | 0.0561 | -0.394 | 0.168 | -0.791 | 1.24 | 2.52 | 1.74
ATCGAAAGGTAGAAGGTGAGTATACCCACCCGAA | 0.00191 | 0.0493 | -0.115 | -0.132 | 0.0948 | 1.26 | 1.3 | 1.72 | 0.876 | 1.03
AGTTAAAGTTCACTAGGTAACGTAAGATTCAGCT | 4.84 | 4.91 | 3.45 | 2.98 | 1.1 | 4.57 | 6.24 | 5.79 | 2.62 | 4.52
ACTCGGAGGACAAAGGTCAGATCTACGCCAGTGA | 4.14 | 4.18 | 1.82 | 3.46 | 1 | 4.65 | 7.02 | 6.8 | 5.45 | 6.92
CGTCAATGTTCAAGGTAACGTAACAGAAAGCAGC | -0.00254 | -0.129 | -0.233 | 0.0792 | 0.0791 | -0.0522 | 0.532 | 0.03 | 0.263 | 0.00705
CGTCAAAGTTCCAGGTAACGTAACAGAAAGCAGC | -0.0989 | -0.25 | -0.161 | 0.0165 | 0.0494 | 0.154 | 0.501 | 0.0886 | -0.125 | 0.0621
ACTATTAGTTGAGACGAGGGTAACCGATAGGTTG | 0.247 | 0.035 | -0.0924 | -0.182 | 0.187 | -0.0411 | 0.515 | 0.0504 | 0.213 | 0.176
TCACCAAGGTGAAGGTCGTTGATCCCTCTGTAGA | 2.28 | 2.24 | -0.136 | 1.8 | -0.731 | 2.71 | 2.23 | 3.66 | 2.84 | 3.37
